Where “and” joins values, the source holds several entries; their conditions need not be identical. Equal entries are not always repeated. Some structures have more than one record in an assay (separate samples or runs), and their calls can disagree. Calls of active or inactive are those of the source. How the source made its calls: active means hit-call score of the fitted dose curve at least 0.9, where 1 is the maximum; inactive means score below 0.9.
How the values were obtained:
[1] = ATG_ISRE_CIS: Attagene CIS-FACTORIAL HepG2 Assay for human Interferon Regulatory Factor 1 (IRF1) binding to an Interferon-Stimulated Response Element (ISRE) (AID 2282948); settings: HepG2 ISRE cis-reporter (Attagene), mRNA transcription readout; actives raise or lower the signal
How it was run: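 Read-out: fluorescent RT-PCR products resolved by capillary electrophoresis, reporting endogenous transcription factor activity via ISRE-driven reporter mRNA in transfected HepG2 cells dosed for 24 h; gain or loss fitted relative to DMSO.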

[2] = ATG_M_32_CIS: Attagene CIS-FACTORIAL HepG2 Assay for M32 Transcription Factor (Internal Marker) (AID 2282949); settings: HepG2 Attagene cis-factorial M32 reporter, mRNA; actives raise or lower the signal;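 further: background control marker of the multiplexed CIS panel rather than a real target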
How it was run: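 HepG2 human liver cells transiently transfected with cis-promoter-driven multiple reporter transcription units, dosed 24 h. Reporter mRNA quantified by RT-PCR, FAM-labelled primer extension, HpaI digest and capillary electrophoresis; bidirectional fit versus DMSO baseline.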

[3] = ATG_M_06_CIS: Attagene CIS-FACTORIAL HepG2 Assay for M06 Transcription Factor (Internal Marker) (AID 2282950); settings: HepG2 Attagene CIS-FACTORIAL M06 internal marker reporter; actives raise or lower the signal
How it was run: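 Internal background marker within multiplexed cis-reporter HepG2 system. Cells transiently transfected, dosed 24 h; reporter mRNA measured by RT-PCR, HpaI digestion and capillary electrophoresis. Bidirectional fit relative to DMSO.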

[4] = target: Hepatocyte nuclear factor 6 (Homo sapiens) (UniProt Q9UBC0); experiment: ATG_HNF6_CIS: Attagene CIS-FACTORIAL HepG2 Assay for human Hepatocyte Nuclear Factor 6 (HNF6) (AID 2282952); settings: HepG2 Attagene cis-factorial HNF6 reporter transcription; actives raise or lower the signal
Chain of Hepatocyte nuclear factor 6 (Homo sapiens) (Q9UBC0 whole entry, looked up): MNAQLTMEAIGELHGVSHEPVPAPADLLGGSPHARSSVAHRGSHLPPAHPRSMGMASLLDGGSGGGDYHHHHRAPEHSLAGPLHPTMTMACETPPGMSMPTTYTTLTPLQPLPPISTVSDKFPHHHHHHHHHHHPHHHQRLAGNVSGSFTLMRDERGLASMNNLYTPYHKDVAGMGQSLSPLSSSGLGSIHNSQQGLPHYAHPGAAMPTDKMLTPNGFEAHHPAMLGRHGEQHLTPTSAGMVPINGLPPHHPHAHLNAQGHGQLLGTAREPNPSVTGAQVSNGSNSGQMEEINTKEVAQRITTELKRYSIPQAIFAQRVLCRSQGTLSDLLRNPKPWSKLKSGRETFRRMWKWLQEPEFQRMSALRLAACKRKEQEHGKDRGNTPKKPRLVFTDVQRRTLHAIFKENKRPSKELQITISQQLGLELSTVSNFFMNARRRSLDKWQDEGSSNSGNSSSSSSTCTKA
How it was run: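 Activity values derive from bidirectional fitting against DMSO of reporter mRNA levels, measured by capillary electrophoresis of labelled RT-PCR products from HepG2 cells exposed 24 h.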

[5] = target: Heat shock factor protein 1 (Homo sapiens) (UniProt Q00613); experiment: ATG_HSE_CIS: Attagene CIS-FACTORIAL HepG2 Assay for human Heat Shock Transcription Factor 1 (HSE) (AID 2282953); settings: HepG2 HSE cis-reporter, Attagene RNA transcription; actives raise or lower the signal
Chain of Heat shock factor protein 1 (Homo sapiens) (Q00613 whole entry, looked up): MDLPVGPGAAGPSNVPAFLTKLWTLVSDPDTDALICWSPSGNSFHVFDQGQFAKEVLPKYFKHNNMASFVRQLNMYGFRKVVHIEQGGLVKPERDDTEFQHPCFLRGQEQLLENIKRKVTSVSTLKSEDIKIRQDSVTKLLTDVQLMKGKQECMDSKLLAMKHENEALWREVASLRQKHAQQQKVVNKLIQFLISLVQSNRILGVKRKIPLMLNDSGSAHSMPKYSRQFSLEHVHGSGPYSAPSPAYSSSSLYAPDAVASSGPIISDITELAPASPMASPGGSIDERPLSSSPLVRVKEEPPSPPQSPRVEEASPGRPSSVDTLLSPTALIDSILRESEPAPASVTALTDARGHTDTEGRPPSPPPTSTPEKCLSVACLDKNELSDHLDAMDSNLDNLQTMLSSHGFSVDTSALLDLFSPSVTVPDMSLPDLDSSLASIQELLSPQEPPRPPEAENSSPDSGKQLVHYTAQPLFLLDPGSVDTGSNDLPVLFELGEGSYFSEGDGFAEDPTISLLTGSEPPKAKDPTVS
How it was run: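 HepG2 cells transfected with cis-promoter reporter units sensing endogenous transcription factor activity; reporter mRNA quantified 24 h post-dose by RT-PCR and capillary electrophoresis of 6-FAM-labelled products. Bidirectional fitting against DMSO.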

[6] = ATG_MRE_CIS: Attagene CIS-FACTORIAL HepG2 Assay for human Metal Responsive Element (MRE) (AID 2282954); settings: HepG2 MRE cis-reporter transcription, Attagene multiplex; actives raise or lower the signal
How it was run: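 Measured here is mRNA induction from an MRE cis-element reporter in HepG2 after 24 h, quantified by fluorescence of labelled RT-PCR products on capillary electrophoresis; gain- and loss-of-signal fits use DMSO as baseline.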

[7] = ATG_PBREM_CIS: Attagene CIS-FACTORIAL HepG2 Assay for human Phenobarbital-responsive Enhancer Module (PBREM) (AID 2282955); settings: HepG2 PBREM cis-reporter, Attagene multiplexed transcription; actives raise or lower the signal
How it was run: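 Endogenous transcription factor activity was read from reporter transcripts in transiently transfected human HepG2 liver cells after 24 h dosing. RT-PCR products were fluorescently labelled, HpaI-cut and sized by capillary electrophoresis; activity fitted bidirectionally against DMSO baseline.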

[8] = target: Paired box protein Pax-6 (Homo sapiens) (UniProt P26367); experiment: ATG_Pax6_CIS: Attagene CIS-FACTORIAL HepG2 Assay for human Paired Box 6 (PAX6) (AID 2282956); settings: HepG2 CIS-FACTORIAL PAX6 reporter transcription, RNA readout; actives raise or lower the signal
Chain of Paired box protein Pax-6 (Homo sapiens) (P26367 whole entry, looked up): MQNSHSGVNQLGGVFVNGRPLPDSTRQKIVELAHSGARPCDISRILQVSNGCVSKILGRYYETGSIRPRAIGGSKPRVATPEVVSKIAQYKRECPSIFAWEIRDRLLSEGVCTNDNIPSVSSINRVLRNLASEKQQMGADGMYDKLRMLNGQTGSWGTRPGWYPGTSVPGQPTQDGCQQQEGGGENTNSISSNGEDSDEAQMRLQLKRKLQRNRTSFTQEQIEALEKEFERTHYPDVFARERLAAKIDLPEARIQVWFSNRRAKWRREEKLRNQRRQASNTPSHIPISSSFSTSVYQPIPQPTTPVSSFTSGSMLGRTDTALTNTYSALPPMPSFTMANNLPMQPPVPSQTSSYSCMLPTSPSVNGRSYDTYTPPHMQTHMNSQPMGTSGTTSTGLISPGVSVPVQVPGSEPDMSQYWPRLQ
How it was run: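 Readout: reporter transcript fluorescence after RT-PCR and capillary electrophoresis. Cells: HepG2, transiently transfected with cis-regulated MRTUs. Exposure 24 h. Gain or loss of signal fitted bidirectionally relative to DMSO.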

[9] = ATG_PXRE_CIS: Attagene CIS-FACTORIAL HepG2 Assay for human Pregnane X Receptor Element (PXRE) (AID 2282957); settings: HepG2 Attagene CIS-FACTORIAL PXRE reporter, mRNA; actives raise or lower the signal
How it was run: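 Fluorescent capillary electrophoresis of amplified reporter cDNA gave the signal, collected 24 h after dosing HepG2 cells that held transfected cis-element reporter constructs.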

[10] = target: Hypoxia-inducible factor 1-alpha (Homo sapiens) (UniProt Q16665); experiment: ATG_HIF1a_CIS: Attagene CIS-FACTORIAL HepG2 Assay for human Hypoxia Inducible Factor 1 (HIF1A) (AID 2282951); settings: HepG2 Attagene cis-factorial HIF1a reporter transcription; actives raise or lower the signal
Chain of Hypoxia-inducible factor 1-alpha (Homo sapiens) (Q16665 whole entry, looked up): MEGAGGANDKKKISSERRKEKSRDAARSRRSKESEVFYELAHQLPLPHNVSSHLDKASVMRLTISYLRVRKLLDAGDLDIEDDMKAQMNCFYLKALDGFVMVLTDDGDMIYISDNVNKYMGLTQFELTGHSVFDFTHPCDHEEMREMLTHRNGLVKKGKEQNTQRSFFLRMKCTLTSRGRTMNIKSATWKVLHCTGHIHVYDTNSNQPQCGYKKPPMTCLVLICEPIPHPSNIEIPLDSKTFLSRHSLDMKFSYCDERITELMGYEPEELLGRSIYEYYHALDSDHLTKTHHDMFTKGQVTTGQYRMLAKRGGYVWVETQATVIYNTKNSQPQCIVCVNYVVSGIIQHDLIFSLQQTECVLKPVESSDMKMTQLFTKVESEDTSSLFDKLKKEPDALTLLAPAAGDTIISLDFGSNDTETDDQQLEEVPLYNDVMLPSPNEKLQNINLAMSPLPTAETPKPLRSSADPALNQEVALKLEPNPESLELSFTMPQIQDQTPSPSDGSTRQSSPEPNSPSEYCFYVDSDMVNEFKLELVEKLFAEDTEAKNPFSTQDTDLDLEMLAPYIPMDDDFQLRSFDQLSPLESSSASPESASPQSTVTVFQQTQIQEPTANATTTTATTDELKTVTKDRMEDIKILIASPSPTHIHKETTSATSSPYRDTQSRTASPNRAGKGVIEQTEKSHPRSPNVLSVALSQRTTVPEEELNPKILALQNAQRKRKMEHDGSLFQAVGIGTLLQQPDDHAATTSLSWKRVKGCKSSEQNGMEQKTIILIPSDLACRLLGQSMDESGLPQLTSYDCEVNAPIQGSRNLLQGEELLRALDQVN
How it was run: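 Activity is fitted in both directions relative to DMSO. Reporter transcripts are read by RT-PCR, fluorescent primer extension and capillary electrophoresis after 24 h chemical treatment. The cells are HepG2 carrying transiently transfected cis-element-driven reporter units responding to endogenous factors.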

Measured: AC50

CCOC(=O)/C=C(C)/C=C/C[C@@H](C)CCCC(C)C
active: [2] 157 µM | [4] 176 µM | [5] 62.9 µM | [6] 174 µM | [7] 182 µM | [9] 2.55 µM
inactive: [1] | [3] | [8]

ClC1(Cl)C2(Cl)C3(Cl)C4(Cl)C(Cl)(Cl)C5(Cl)C3(Cl)C1(Cl)C5(Cl)C24Cl (configuration not stated)
active: [9] 0.365 µM
not listed: [4] | [7] | [10]
inactive: all other assays above

C[C@]12CC[C@H](O)CC1=CC[C@@H]1[C@@H]2CC[C@]2(C)C(=O)CC[C@@H]12
active: [9] 27.3 µM
not listed: [4] | [10]
inactive: all other assays above

COP(=O)(OC)OC
active: [9] 32.7 µM
not listed: [10]
inactive: all other assays above

COc1cccc(C=O)c1
not listed: [4] | [8] | [10]
inactive: all other assays above

CCCCP(CCCC)CCCC
active: [9] 23.6 µM
not listed: [4] | [7] | [10]
inactive: all other assays above

Cl/C=C/Cl
not listed: [7] | [8] | [10]
inactive: all other assays above

CN(CCCC(=O)c1cccnc1)N=O
active: [9] 27.2 µM
not listed: [10]
inactive: all other assays above

CCCCOCCOC(C)=O
not listed: [8] | [10]
inactive: all other assays above

COP(=S)(OC)Oc1c(Cl)cc(C)cc1Cl
active: [6] 27.1 µM | [9] 4.62 µM
not listed: [10]
inactive: all other assays above

CCC1(c2ccc(N)cc2)CCC(=O)NC1=O (configuration not stated)
active: [9] 64.9 µM
not listed: [7] | [8] | [10]
inactive: all other assays above

C[C@H]1O[C@@H](O[C@H]2[C@@H](O)C[C@H](O[C@H]3[C@@H](O)C[C@H](O[C@H]4CC[C@@]5(C)[C@H](CC[C@@H]6[C@@H]5CC[C@]5(C)[C@@H](C7=CC(=O)OC7)CC[C@]65O)C4)O[C@@H]3C)O[C@@H]2C)C[C@H](O)[C@@H]1O
active: [1] 0.254 µM | [4] 0.0564 µM | [9] 0.0564 µM
not listed: [5] | [10]
inactive: all other assays above

Clc1nc(Cl)nc(Cl)n1
active: [5] 144 µM | [9] 34.9 µM
not listed: [10]
inactive: all other assays above

Fc1ccc(C2(Cn3cncn3)OC2c2ccccc2Cl)cc1 (configuration not stated)
active: [9] 3.04 µM
not listed: [10]
inactive: all other assays above

C[C@@H]1C[C@@H]([C@H](O)CC2CC(=O)NC(=O)C2)C(=O)[C@@H](C)C1
inactive: [2] | [3] | [10] | [4] | [5] | [6] | [8]
active: [10] 119 nM and 22.9 µM | [5] 2.68 µM and 1.53 µM

CC(C#N)CCC#N (configuration not stated)
not listed: [7] | [10]
inactive: all other assays above

Cc1ccc2ccccc2c1C
active: [9] 10.1 µM
not listed: [4] | [10]
inactive: all other assays above

CCN1CCC2(CC1)COc1cc3c(cc12)N(C(=O)c1ccc(-c2ccc(-c4nnc(C)o4)cc2C)cc1)CC3
not listed: [10]
inactive: all other assays above

— PubChem BioAssay (EPA / NIEHS)
